Bioassay records from PubChem.
This is a sample that favours compounds with a hit; in the whole collection about 7.4% have one here.
KinaseGlo FLuc – Counterscreen for Luciferase (Kinase-Glo TM) Inhibition; Luciferin 4-monooxygenase (Photuris pensylvanica), Q27757; Kinase-Glo luciferase, ATP luminescence, 8 min; Potency, µM (highest dose often 38.3 µM), for the others: at the highest dose activity change, negative = inhibition, actives largely listed as inhibitors; actives 0.28% (n = 200,000); note: % is set by controls: 0 for no effect and ±100 for the full control effect; nearly all actives have a fitted effect of over 60% in size
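Light output from Kinase-Glo luciferase with luciferin and 10 uM ATP in 50 mM imidazole pH 7.2, KCl, MgCl2, Tween 20, BSA; compound pin-delivered, 8-min ambient incubation, then luminescence read.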
Rab9 promoter act – qHTS Assay for Rab9 Promoter Activators | Huh7 Rab9 promoter-luciferase reporter, luminescence, 24 h | Potency, µM (titrated, usually from 9.22 µM), without a hit: top-dose activation, negative = inhibition, most hits filed as activators | actives 2.8% (n = 320,000) | AID 485297, 2010; note: % of control where 0% means no effect; nearly all actives have a fitted effect of over 60% in size
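Huh7 cells stably carrying Rab9 promoter–luciferase reporter, plated 1500 cells/well, compound added after 2 h and incubated 24 h at 37 °C; luciferase luminescence then read after 10 min with detection reagent.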
SMN2 splice enh – qHTS Assay for Enhancers of SMN2 Splice Variant Expression | HEK293 SMN2-luciferase splicing reporter, luminescence, 30-36 h | Potency, µM (doses to about 46.1 µM), for the others: at the top dose activity change, positive = activation, usual class: activators | actives 2.8% (n = 210,000) | AID 1458, 2008; note: % of control where 0% means no effect; nearly all actives have a fitted effect of over 55% in size
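qHTS luciferase splicing reporter: luminescence rises when SMN2 exon 7 is included in transfected HEK293 cells. Compound exposure lasted 30-36 h at 37C, with 4.5 mM final sodium butyrate as control, followed by a ONE-Glo read.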
ELG1 genotoxic – qHTS screen for small molecules that induce genotoxicity in human embryonic kidney (HEK293T) cells expressing luciferase-tagged ELG1. actives 1.3% (n = 330,000). AID 504466, 2011. Potency, µM (doses to about 46 µM), without a hit: at the highest dose activity change, positive = activation, actives largely listed as activators. HEK293T ELG1-luciferase reporter, luminescence, 16 h; note: % of control where 0% means no effect; nearly all actives have a fitted effect of over 60% in size
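Quantitative HTS format in 1536-well plates. HEK293T ELG1-luciferase reporter cells receive test compound and are incubated 16 hr at 37 °C, 5% CO2; ONE-Glo added, 30 min room temperature, then luminescence read.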
FLuc counter – qHTS profiling assay for firefly luciferase inhibitor/activator using purifed enzyme and Km concentrations of substrates (counterscreen for miR-21 project); Potency, µM (titrated, usually from 57.5 µM), without a hit: at the highest dose activity change, negative = inhibition, usual class: inhibitors; actives 6.9% (n = 360,000); Luciferin 4-monooxygenase (Photinus pyralis), P08659; purified FLuc, Km substrates, luminescence inhibition;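 note: plate controls were vehicle for no effect and reference inhibitor for full effect; nearly all actives have a fitted effect of over 55% in size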
Target sequence (P08659 whole entry, looked up): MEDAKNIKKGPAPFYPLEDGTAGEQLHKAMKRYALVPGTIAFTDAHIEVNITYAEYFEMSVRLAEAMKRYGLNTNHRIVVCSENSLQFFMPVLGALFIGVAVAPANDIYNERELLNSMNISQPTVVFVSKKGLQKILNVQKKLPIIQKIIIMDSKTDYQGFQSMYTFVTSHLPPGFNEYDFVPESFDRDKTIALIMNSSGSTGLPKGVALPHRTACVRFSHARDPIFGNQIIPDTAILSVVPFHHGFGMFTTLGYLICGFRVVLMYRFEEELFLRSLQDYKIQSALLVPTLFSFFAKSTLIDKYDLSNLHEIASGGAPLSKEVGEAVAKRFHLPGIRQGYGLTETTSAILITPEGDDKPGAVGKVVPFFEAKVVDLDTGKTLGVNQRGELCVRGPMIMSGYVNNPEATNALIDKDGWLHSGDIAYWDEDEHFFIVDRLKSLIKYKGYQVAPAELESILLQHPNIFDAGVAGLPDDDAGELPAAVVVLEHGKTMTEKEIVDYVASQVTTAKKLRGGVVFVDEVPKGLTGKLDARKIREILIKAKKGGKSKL
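Purified P. pyralis luciferase, 10 nM final, with Km-level 10 uM D-luciferin and 10 uM ATP in 50 mM Tris acetate pH 7.5, 10 mM Mg acetate, 0.01% Tween-20, 0.05% BSA; 6-point qHTS titration about 60 µM downward; luminescence read.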
NPC1 promoter act – qHTS Assay for NPC1 Promoter Activators | Huh7 NPC1 promoter luciferase reporter, 24 h | Potency, µM (doses to about 9.22 µM), without a hit: at the top dose activation, usual class: activators | actives 2.4% (n = 320,000); note: % of control where 0% means no effect; nearly all actives have a fitted effect of over 60% in size
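NPC1 promoter–luciferase Huh7 cells; 24 h compound; luminescence.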
* marks the source's active call; other numbers are inactive results; [ ] = remark or other dose. Calls come from the whole dose curve; as a rule, active = well fitted curve in the direction sought with a large enough effect; inconclusive = small, poorly fitted or top-dose-only effect, or another doubt; inactive = no such curve, though single readings can be large; an effect the other way counts as inactive or inconclusive. Potency is the fitted concentration of half-maximal effect.

How did COc1ccc(C)cc1NC(=O)Cn1c(=O)ccc2cc(S(=O)(=O)N3CCC(C)CC3)ccc21 do in these assays?
FLuc counter: -3.1%

How did COc1ccc(-c2nc(SCC(=O)Nc3cccc(S(N)(=O)=O)c3)n[nH]2)cc1 do in these assays?
Rab9 promoter act: 24.8%; ELG1 genotoxic: 12.5%; FLuc counter: 1.69µM*; NPC1 promoter act: 22.5%

Results for Cc1cc(C)c(NC(=O)COC(=O)CCn2c(C)csc2=O)c(C)c1 ?
Rab9 promoter act: 14.2%; ELG1 genotoxic: 0.9%; FLuc counter: 5.5%; NPC1 promoter act: -3.1%

Results for Cc1cc(C)c(NC(=O)Cn2c(=O)n(CCC(C)C)c(=O)c3cccnc32)c(C)c1 ?
SMN2 splice enh: 2.4%; FLuc counter: -3.6%

Results for O=C(CSc1nc2ccccc2o1)c1ccc2c(c1)OCCO2 ?
KinaseGlo FLuc: 1.5%; Rab9 promoter act: inconclusive; SMN2 splice enh: -1.1%; ELG1 genotoxic: inconclusive; FLuc counter: 8.49µM*; NPC1 promoter act: 28.0%

How did COc1cccc([C@@H]2Oc3ccc(Br)cc3C(=O)[C@H]2OC(=O)NS(=O)(=O)c2ccc(C)cc2)c1 do in these assays?
KinaseGlo FLuc: 1.5%; SMN2 splice enh: inconclusive

What do the screens show for `CCC(=O)Nc1cc(C(=O)OCC(=O)c2ccc(Cl)cc2Cl)ccc1C`?
KinaseGlo FLuc: -3.1%; Rab9 promoter act: -0.7%; SMN2 splice enh: 17.4%; ELG1 genotoxic: -2.3%; FLuc counter: 2.13µM*; NPC1 promoter act: -4.2%

Results for Cn1c(Oc2ccc(Cl)cc2)nc2c1c(=O)n(Cc1ccc(F)cc1)c(=O)n2C ?
SMN2 splice enh: -5.4%; FLuc counter: 3.3%

What do the screens show for `CCC(=O)NCCc1c[nH]c2ccccc12`?
KinaseGlo FLuc: 0.0%; SMN2 splice enh: -2.8%; FLuc counter: -0.8%

What do the screens show for `CCN(C(=O)C1=COCCO1)c1nc2c(C)cccc2s1`?
Rab9 promoter act: inconclusive; ELG1 genotoxic: 20.6µM*; FLuc counter: 15.1µM*; NPC1 promoter act: 29.2%

How did Cc1ccc(Nc2c(-c3ccc(N(C)C)cc3)nc3ccccn23)cc1 do in these assays?
SMN2 splice enh: 14.6%; FLuc counter: 7.57µM*

Results for c1coc(-c2nnc(-c3ccc4c(c3)OCO4)o2)c1 ?
KinaseGlo FLuc: -18.8%; Rab9 promoter act: inconclusive; SMN2 splice enh: 17.8µM*; ELG1 genotoxic: 8.2µM*; FLuc counter: 6.75µM*; NPC1 promoter act: 2µM*

Results for CN(C)c1ccc(/C=N/NC(=O)c2ccc3c(c2)OCCO3)cc1 ?
Rab9 promoter act: inconclusive; ELG1 genotoxic: inconclusive; FLuc counter: 4.78µM*; NPC1 promoter act: inconclusive

How did Cc1ccc2c(c1)-c1c(cnc3cc(-c4ccc(F)cc4)nn13)CO2 do in these assays?
SMN2 splice enh: -1.2%; FLuc counter: -0.1%

Results for CCN(c1cccc(C)c1)S(=O)(=O)c1cc(Br)cc2c1N(C(C)=O)C(C)C2 (stereo unspecified) ?
SMN2 splice enh: -62.7%; FLuc counter: -5.3%

What do the screens show for `COc1cccc(C(=O)NCCSc2c(-c3ccc(F)cc3)[nH]c3ccccc23)c1OC`?
SMN2 splice enh: 24.4%; FLuc counter: 5.1%

How did CC(=O)COC(=O)c1cc(-c2ccc(C)cc2)nc2ccccc12 do in these assays?
KinaseGlo FLuc: 1.0%; Rab9 promoter act: 24.0%; ELG1 genotoxic: 6.2%; FLuc counter: 16.9µM*; NPC1 promoter act: 15.9%

Results for Cc1cc(C(=O)NCCc2ccc(Cl)cc2)c2c(C)nn(-c3cccc(F)c3)c2n1 ?
FLuc counter: -1.4%

How did COc1ccc(Cc2nc(-c3cccc(C)c3)no2)cc1 do in these assays?
KinaseGlo FLuc: -2.0%; Rab9 promoter act: inconclusive; SMN2 splice enh: 23.6%; ELG1 genotoxic: inconclusive; FLuc counter: 13.5µM*; NPC1 promoter act: inconclusive

How did Cc1ccc(-n2ncc3c2ncn2c(C)nnc32)cc1C do in these assays?
KinaseGlo FLuc: -19.6%; Rab9 promoter act: 2µM*; SMN2 splice enh: inconclusive; ELG1 genotoxic: inconclusive; FLuc counter: 5.36µM*; NPC1 promoter act: 2.51µM*

What do the screens show for `C/C(CC(=O)Nc1ccc2c(c1)OCCO2)=N\NC(=O)COc1ccccc1`?
Rab9 promoter act: 1.4%; ELG1 genotoxic: 6.6%; FLuc counter: inconclusive; NPC1 promoter act: -3.2%

What do the screens show for `CS(=O)(=O)Nc1cccc(C2=NN(S(C)(=O)=O)C(c3ccc4c(c3)OCO4)C2)c1` (stereo unspecified)?
KinaseGlo FLuc: -2.1%; Rab9 promoter act: inconclusive; SMN2 splice enh: 11.2µM*; ELG1 genotoxic: 13.8%; FLuc counter: 16.9µM*; NPC1 promoter act: 16.5%

Results for Cc1ccc(C(=O)Nc2cc3ccccc3oc2=O)cc1 ?
KinaseGlo FLuc: 8.91µM*; Rab9 promoter act: inconclusive; ELG1 genotoxic: inconclusive; FLuc counter: 0.0757µM*; NPC1 promoter act: 0.708µM*

How did COc1ccc(C(=O)Nc2ccc(C(=O)N3CCOCC3)cc2)cc1OC do in these assays?
Rab9 promoter act: 8.6%; ELG1 genotoxic: inconclusive; FLuc counter: inconclusive; NPC1 promoter act: 0.9%

What do the screens show for `O=C(c1cnccn1)N1CCC2(CCCN(c3cccc(-c4ccccc4)c3)C2)CC1`?
KinaseGlo FLuc: -0.7%; SMN2 splice enh: -41.0%

Results for Cn1nnc2cc(C(=O)Nc3ccc4ccccc4c3)ccc21 ?
KinaseGlo FLuc: 0.3%; Rab9 promoter act: 0.398µM*; SMN2 splice enh: 3.16µM*; ELG1 genotoxic: 2.31µM*; FLuc counter: 1.9µM*; NPC1 promoter act: 0.891µM*

Results for CCc1nc2cccnc2n1-c1ccc(CC(=O)Nc2ccc(C)cc2)cc1 ?
FLuc counter: -1.5%

Results for COc1ccccc1CNC(=O)CCC(=O)N1CC2CCCN2c2ccccc21 (stereo unspecified) ?
FLuc counter: 2.7%

How did c1ccc2c(c1)Nc1nccnc1S2 do in these assays?
KinaseGlo FLuc: 1.3%; Rab9 promoter act: 20.5%; SMN2 splice enh: inconclusive; ELG1 genotoxic: inconclusive; FLuc counter: 23.9µM*; NPC1 promoter act: 10.2%

What do the screens show for `O=C(c1ccc(-c2ccccc2Cl)o1)N1CCC1`?
Rab9 promoter act: inconclusive; ELG1 genotoxic: inconclusive; FLuc counter: 16.9µM*; NPC1 promoter act: inconclusive
